Test results: ChEMBL document CHEMBL4513151, “CO-ADD screening of Institut Català d'Investigació Química (Spain) compounds”
Several values for one entry are separate records, joined by “and”; a condition that tells them apart may be missing. Equal values may be shown once. Entries with a potency or affinity are not part of this list.

What was measured:
Staphylococcus aureus = conditions: Concentration 32 ug.mL-1, ASSAY_TEST Inhibition of Bacterial Growth, detection method Absorption (OD600), MEDIA CAMHB, plate type 384well, NBS, CORNING #3640, time 18 hr
Escherichia coli = conditions: Concentration 32 ug.mL-1, ASSAY_TEST Inhibition of Bacterial Growth, detection method Absorption (OD600), MEDIA CAMHB, plate type 384well, NBS, CORNING #3640, time 18 hr

Compound | Inhibition (Staphylococcus aureus) | Inhibition (Escherichia coli) | Inhibition (Staphylococcus aureus; 32 ug/mL) | Inhibition (Escherichia coli; 32 ug/mL)
C[C@]12CC[C@@](C)(O1)[C@H]1C=C[C@H](OC(=O)c3ccccc3)[C@H]12 | 17.97% | 0.47% | – | –
C[C@]12CC[C@@](C3CC3)(O1)[C@H]1C=C[C@H](OC(=O)c3ccccc3)[C@H]12 | – | – | 14.3% and 9.5% | -1.08% and -3.45%
C[C@@H]1CC(=O)C=C2C(=O)[C@@H]3[C@@H](C3(C)C)[C@]21C | 24.26% | 3.69% | – | –
C=C1CC(C(=O)OC)(C(=O)OC)C[C@@H]1[C@H](c1ccccc1)n1ccc2ccc(Cl)cc21 | 17.85% | 1.22% | – | –
C=C1CC(COCc2ccc(OC)cc2)(COCc2ccc(OC)cc2)C[C@@H]1[C@@H](Nc1ccc(Br)cc1)c1ccccc1 | -1.38% | -13.28% | – | –
C[C@]12CC[C@@](C3CCCC3)(O1)[C@H]1C=C[C@H](OC(=O)c3ccccc3)[C@H]12 | 23.21% | 7.38% | – | –
C[C@]12CC[C@@](c3ccccc3)(O1)[C@H]1C=C[C@H](OC(=O)c3ccccc3)[C@H]12 | – | – | 15.6% and 15.32% | -5.43% and -1.36%
C[C@]12CC[C@@](c3ccc(C(F)(F)F)cc3)(O1)[C@H]1C=C[C@H](OC(=O)c3ccccc3)[C@H]12 | – | – | 20.36% and 17.47% | 2.03% and 5%
C=C1CC(C(=O)OC)(C(=O)OC)C[C@@H]1[C@H](c1ccccc1)n1ccc2ccccc21 | 19.16% | 2.95% | – | –
C=C1CC(C(=O)OC)(C(=O)OC)C[C@@H]1[C@@H](NS(=O)(=O)c1ccc(C)cc1)c1ccccc1 | 21% | -0.02% | – | –
C=C1CC2(COC(C)(C)OC2)C[C@@H]1[C@@H](Nc1ccc(Br)cc1)c1ccccc1 | 25.91% | 2.09% | – | –
C=C1CC(COC)(COC)C[C@@H]1[C@@H](Nc1ccc(Br)cc1)c1ccccc1 | 4.73% | -1.74% | – | –
C[C@]12CC[C@@](c3ccc4ccccc4c3)(O1)[C@H]1C=C[C@H](OC(=O)c3ccccc3)[C@H]12 | 16.21% | -2.58% | – | –
C[C@]12CC[C@@H](O1)[C@H]1C=C[C@H](OC(=O)c3ccccc3)[C@H]12 | 21.38% | 2.42% | – | –
